From PubChem BioAssay (EPA / NIEHS)
Calls of active or inactive are those of the source. How the source made its calls: active means hit-call score of the fitted dose curve at least 0.9, where 1 is the maximum; inactive means score below 0.9.

Assay: ATG_PXRE_CIS: Attagene CIS-FACTORIAL HepG2 Assay for human Pregnane X Receptor Element (PXRE) (AID 2282957)
Conditions: HepG2 Attagene CIS-FACTORIAL PXRE reporter, mRNA; actives raise or lower the signal
Experimental: ATG_CIS is a cell-based, multiplexed-readout assay that uses HepG2, a human liver cell line, with measurements taken at 24 hours after chemical dosing in a 24-well plate.ATG_PXRE_CIS is one of 52 assay component(s) measured or calculated from the ATG_CIS assay. It is designed to make measurements of mRNA induction, a form of inducible reporter, as detected with fluorescence intensity signals by Reverse transcription polymerase chain reaction (RT-PCR) and Capillary electrophoresis technology.Data from the assay component ATG_PXRE_CIS was analyzed into 1 assay endpoint. This assay endpoint, ATG_PXRE_CIS, was analyzed with bidirectional fitting relative to DMSO as the negative control and baseline of activity. Using a type of inducible reporter, measures of mRNA for gain or loss-of-signal activity can be used to understand the reporter gene at the transcription factor-level as they relate to the gene NR1I2. Furthermore, this assay endpoint can be referred to as a primary readout, because this assay has produced multiple assay endpoints where this one serves a reporter gene function. To generalize the intended target to other relatable targets, this assay endpoint is annotated to the nuclear receptor intended target family, where the subfamily is non-steroidal.
Human liver HepG2 cells are transiently transfected with multiple reporter transcription units (MRTUs) in 6-well plates using FuGene 6 reagent (Roche; 3 ml FuGene/1 mg DNA). The MRTU constructs are regulated by a cis-regulating element (promoter). […] A major difference between the CIS and TRANS system is that in CIS activities of endogenous TFs are measured, whereas the TRANS assay evaluates changes in activities of exogenous, chimeric NR-Gal4 proteins. […] At the end of 24 hour incubation, total RNA was isolated using TriZol reagent (Invitrogen). The isolated RNA is then reverse-transcribed using oligo(dT) primer and Mo-MLV reverse transcriptase (Invitrogen) with DNAse I (Ambion) treatment for 30 min. The one-tenth of the produced cDNA was amplified by PCR using Taq DNA polymerase (Invitrogen) and two reporter sequence-specific primers. The PCR products were fluorescently labeled by primer extension with 6-arboxyfluorescein (6-FAM) 5'-labeled reporter sequence-specific primer (2 min at 95 C, 20 s at 68 C and 10 min at 72 C) and these products were digested with 5U of HpaI (New England Biolabs) for 2h at 37 C. The fragments were purified using Qiaquick PCR columns (Qiagen), analyzed on an ABI 3130xL genetic analyzer (Applied Biosystems) with peak positions identified by using a set of X-rhodamine (ROX)-labeled MapMarker1000 molecular weight standards (BioVentures). The raw capillary electrophoresis data was processed using Attagraph software (Attagene).

outcome, inactive:
Cc1[nH]c(=O)c(C#N)cc1-c1ccncc1
O=C(O)c1ccc(O)cc1
CCCC[O][Al]([O]CCCC)[O]CCCC
CCCOCCO
CC(C)(C)OC(=O)c1ccc(O)cc1
COc1ccc(CCO)cc1
CCOC(=O)CN
C=COCCOCCOC=C
CCC(C)S (stereo not given)
Cc1ccc(S(N)(=O)=O)cc1
NCCNc1cccc2ccccc12
C=C1C[C@]23C[C@@]1(O)CC[C@H]2[C@@]12C=C[C@H](O)[C@@](C)(C(=O)O1)[C@H]2[C@@H]3C(=O)O
C[C@@H]1CCN(C(=O)[C@H](CCCN=C(N)N)NS(=O)(=O)c2cccc3c2NC[C@H](C)C3)[C@@H](C(=O)O)C1
CC1(C)COCN1
CC(C)CCCCCCc1ccc(OCCOCCO)cc1
CCC1(c2ccccc2)C(=O)NCNC1=O
CCCCCC(C)=O
Cc1ccc(OC(=O)c2ccccc2O)cc1
CCOC(=O)CCc1ccccc1
CN1CCOCC1
OCCc1ccccc1
OCc1ccc(Cl)cc1Cl
CCCC(C)C(O)CC (stereo not given)

AC50, active:
C1=CC2C3C=CC(C3)C2C1 (stereo not given) 36.3 µM
COc1cccc(OC)c1O 27 µM
CCCC1O[C@@H]2C[C@H]3[C@@H]4CCC5=CC(=O)C=C[C@]5(C)[C@H]4[C@@H](O)C[C@]3(C)[C@]2(C(=O)CO)O1 (stereo not given in full) 4.12 µM
O=C1c2ccccc2C(=O)c2c(O)ccc(O)c21 7.05 µM
O=C(CC(=O)c1ccccc1)c1ccccc1 25.3 µM
CCOC(=O)COC(=O)c1cc(Oc2ccc(C(F)(F)F)cc2Cl)ccc1[N+](=O)[O-] 9.9 µM
COC(=O)Nc1ccc(Cl)c(Cl)c1 100 µM
CCCCCCC(C)Nc1ccc(Nc2ccccc2)cc1 (stereo not given) 1.78 µM
CCOc1ccc(N=Nc2ccc(C=Cc3ccc(N=Nc4ccc(OCC)cc4)cc3S(=O)(=O)O)c(S(=O)(=O)O)c2)cc1 39.9 µM
C=C(C)[C@@H]1CC=C(C)C(=O)C1 25.5 µM
BrCc1cccc(Oc2ccccc2)c1 26.3 µM
CS(=O)(=O)OCCCCOS(C)(=O)=O 55.8 µM
CCCCN(CCCC)C(=O)N(CCCC)CCCC 0.753 µM
c1ccc(Oc2ccccc2)cc1 25.1 µM
CCCCCCCCCCCCCCCC(=O)OC/C=C(C)/C=C/C=C(C)/C=C/C1=C(C)CCCC1(C)C 3.09 µM
C=C(C)C(=O)OCCOCCOCCOCCOC(=O)C(=C)C 35.3 µM
CCC(Cl)C(Cl)C(Cl)CC(Cl)C(Cl)C(C)Cl (stereo not given) 0.885 µM
